Measured values from PubChem BioAssay (Tox21).
Values without a mark were called inactive. Records with an inconclusive call do not appear. A call without a number means that no potency is given here. Calls of active or inactive are those of the source. The call rests on the fitted dose curve; in most records, active means well fitted curve in the direction sought with a large enough effect in the repeat runs; inconclusive means weak or mixed curves; inactive means no such curve, though single readings can be large; an effect the other way counts as inactive or inconclusive.

Experiments:
[1] = A CellTox Green Cytotoxicity Assay to monitor cytotoxicity in HepG2 cells - 8 hour (AID 1224890); further: nearly all actives have a fitted effect of over 45% in size; further: potency means the concentration at half of the fitted maximal effect
Method in brief: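 Continuous culture of HepG2 cells with a membrane-impermeant DNA dye; rising fluorescence marks dead cells. Compound exposure lasted up to 40 h at 37 C, with reads every 8 h from 0 h.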

[2] = qHTS assay to identify small molecule antagonists of the estrogen receptor alpha (ER-alpha) signaling pathway using the BG1 cell line in the presence of 0.1 nM 17-beta-estradiol - cell viability counter screen (AID 1259241); further: nearly all actives have a fitted effect of over 40% in size; further: potency means the concentration at half of the fitted maximal effect
Method in brief: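 Viability in VM7Luc4E2 cells after 22 hr compound exposure under 0.1 nM 17beta-estradiol stimulation, by CellTiter-Fluor.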

[3] = qHTS assay to identify small molecule antagonists of the androgen receptor (AR) signaling pathway using the MDA cell line in the presence of 0.5 nM R1881 - cell viability counter screen (AID 1259242); further: nearly all actives have a fitted effect of over 45% in size; further: potency means the concentration at half of the fitted maximal effect
Method in brief: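 Fluorescence from CellTiter-Fluor, which reports protease activity of live cells, was read 30 min after reagent addition to MDA-kb2 cells that had been incubated 16 hr with compound and 0.5 nM R1881.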

[4] = molecular target: Estrogen receptor (Homo sapiens) (UniProt P03372); assay: qHTS assay to identify small molecule antagonists of the estrogen receptor alpha (ER-alpha) signaling pathway using the BG1 cell line in the presence of 0.1 nM 17-beta-estradiol (AID 1259244); further: nearly all actives have a fitted effect of over 50% in size
Estrogen receptor (Homo sapiens), sequence (P03372 whole entry, looked up): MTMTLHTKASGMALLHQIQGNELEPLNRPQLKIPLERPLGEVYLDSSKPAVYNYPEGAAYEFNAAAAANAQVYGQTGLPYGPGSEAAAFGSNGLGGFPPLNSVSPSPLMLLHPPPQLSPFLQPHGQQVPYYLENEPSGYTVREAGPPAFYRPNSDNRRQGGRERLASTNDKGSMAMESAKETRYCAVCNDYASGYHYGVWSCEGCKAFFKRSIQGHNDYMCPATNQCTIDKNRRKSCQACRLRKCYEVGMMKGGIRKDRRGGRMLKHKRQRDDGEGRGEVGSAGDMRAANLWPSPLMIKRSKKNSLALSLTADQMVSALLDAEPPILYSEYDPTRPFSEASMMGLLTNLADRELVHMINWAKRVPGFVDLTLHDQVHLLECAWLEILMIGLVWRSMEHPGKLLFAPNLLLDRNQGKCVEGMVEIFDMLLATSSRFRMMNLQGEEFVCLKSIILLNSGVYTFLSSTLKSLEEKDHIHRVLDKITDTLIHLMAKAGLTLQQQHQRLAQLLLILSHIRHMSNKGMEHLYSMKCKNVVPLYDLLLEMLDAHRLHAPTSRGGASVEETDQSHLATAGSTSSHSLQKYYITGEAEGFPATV
Method in brief: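 Quantitative high-throughput screen in VM7Luc4E2 cells: compound plus 0.1 nM E2 (final), 22 h, 37C, 5% CO2; ONE-Glo added, 30 min room temperature, luminescence measured.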

[5] = qHTS assay to identify small molecule HDAC inhibitors (AID 1259364); further: nearly all actives have a fitted effect of over 45% in size; further: potency means the concentration at half of the fitted maximal effect; on activity change, negative = inhibition: top concentration of the series differs between compounds
Method in brief: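 Endogenous HDAC class I/II activity was measured in wild-type HCT-116 cells by HDAC-Glo luminescence after 2 h compound treatment.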

[6] = qHTS assay to identify small molecule HDAC inhibitors - cell viability counter screen (AID 1259365); further: series mostly up to about 92 µM; nearly all actives have a fitted effect of over 50% in size
Method in brief: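 Cytotoxicity was gauged in wild-type HCT-116 cells after a brief 2hr treatment with DMSO-dissolved compounds at 37C and 5% CO2, using CellTiter-Glo luminescence developed for 30min at room temperature.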

[7] = qHTS assay to identify small molecule agonists of the sonic hedgehog signaling (Shh) pathway - cell viability counter screen (AID 1259366); further: nearly all actives have a fitted effect of over 50% in size; further: potency means the concentration at half of the fitted maximal effect
Method in brief: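 Stable Gli1-Luc NIH/3T3 clone, 2,000 cells/well. Compound exposure 24hr at 37C. Read-out: CellTiter-Fluor fluorescence.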

[8] = qHTS assay to identify small molecule antagonists of the sonic hedgehog signaling (Shh) pathway - cell viability counter screen (AID 1259367); further: nearly all actives have a fitted effect of over 55% in size; further: potency means the concentration at half of the fitted maximal effect
Method in brief: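 Seed 3T3 Gli1-Luc cells at 2,000 per well; incubate 4 hr; add compound in DMSO, then conditioned medium; incubate at 37C with 5% CO2; add CellTiter-Fluor after 23 hr; read fluorescence 1 hr later.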

CC1(C)C(=O)NC(=O)N1CO
Potency [1]: inactive
Potency [2]: inactive
Potency [3]: inactive
Potency [4]: inactive
Potency [5]: inactive
outcome [6]: inactive
Potency [7]: inactive
Potency [8]: inactive

CC(C)(C)NCC(O)COc1ccc(NC(=O)NC2CCCCC2)cc1 (configuration not stated)
Potency [1]: inactive
Potency [2]: inactive
Potency [3]: inactive
Potency [4]: inactive
Potency [5]: inactive
outcome [6]: inactive
Potency [7]: inactive
Potency [8]: inactive

CCOC(OCC)OCC
Potency [1]: inactive
Potency [2]: inactive
Potency [3]: inactive
Potency [4]: inactive
Potency [5]: inactive
outcome [6]: inactive
Potency [7]: inactive
Potency [8]: inactive

CCCCCCCCS
Potency [1]: inactive
Potency [2]: inactive
Potency [3]: inactive
Potency [4]: inactive
Potency [5]: inactive
outcome [6]: inactive
Potency [7]: inactive
Potency [8]: inactive

O=C(O)CCc1nc2ccccc2[nH]1
Potency [1]: inactive
Potency [2]: inactive
Potency [3]: inactive
Potency [4]: inactive
Potency [5]: inactive
outcome [6]: inactive
Potency [7]: inactive
Potency [8]: inactive

NC(=O)c1cc[n+](CC2=C(C(=O)[O-])N3C(=O)[C@@H](NC(=O)Cc4cccs4)[C@H]3SC2)cc1
Potency [1]: inactive
Potency [2]: inactive
Potency [3]: inactive
Potency [4]: inactive
Potency [5]: inactive
outcome [6]: inactive
Potency [7]: inactive
Potency [8]: inactive

CC(C)(C)c1ccc(CCC=O)cc1
Potency [1]: inactive
Potency [2]: inactive
Potency [3]: inactive
Potency [4]: inactive
Potency [5]: inactive
outcome [6]: inactive
Potency [7]: inactive
Potency [8]: inactive

O=C1c2ccccc2C(=O)C1c1ccc2cc(S(=O)(=O)O)cc(S(=O)(=O)O)c2n1
Potency [1]: inactive
Potency [2]: 58.9 µM (active)
Potency [3]: 58.9 µM (active)
Potency [4]: inactive
Potency [5]: 0.589 µM (active)
outcome [6]: inactive
Potency [7]: 29.5 µM (active)
Potency [8]: 29.5 µM (active)

CCCCCCCCCCCCSC#N
Potency [1]: inactive
Potency [2]: inactive
Potency [3]: inactive
Potency [4]: inactive
Potency [5]: inactive
outcome [6]: inactive
Potency [7]: inactive
Potency [8]: inactive

O=C(OCCOCCOCCOC(=O)c1ccccc1)c1ccccc1
Potency [1]: inactive
Potency [2]: inactive
Potency [3]: inactive
Potency [4]: inactive
Potency [5]: inactive
outcome [6]: inactive
Potency [7]: inactive
Potency [8]: inactive

CCCCCCCCCCCCCCCCN
Potency [1]: 21.3 µM (active)
Potency [2]: inactive
Potency [3]: inactive
Potency [4]: inactive
Potency [5]: inactive
outcome [6]: inactive
Potency [7]: inactive
Potency [8]: inactive

C1CCN(CN2CCCCC2)CC1
Potency [1]: inactive
Potency [2]: inactive
Potency [3]: inactive
Potency [4]: inactive
Potency [5]: inactive
outcome [6]: inactive
Potency [7]: inactive
Potency [8]: inactive

CC(C)(C(=O)O)c1ccc(C(O)CCCN2CCC(C(O)(c3ccccc3)c3ccccc3)CC2)cc1 (configuration not stated)
Potency [1]: inactive
Potency [2]: inactive
Potency [3]: inactive
Potency [4]: inactive
Potency [5]: inactive
outcome [6]: inactive
Potency [7]: inactive
Potency [8]: inactive

CC(C)Oc1ccccc1O
Potency [1]: inactive
Potency [2]: inactive
Potency [3]: inactive
Potency [4]: inactive
Potency [5]: inactive
outcome [6]: inactive
Potency [7]: inactive
Potency [8]: inactive

CCc1cnc(C(=O)O)c(C(=O)O)c1
Potency [1]: inactive
Potency [2]: inactive
Potency [3]: inactive
Potency [4]: inactive
Potency [5]: inactive
outcome [6]: inactive
Potency [7]: inactive
Potency [8]: inactive

CCN(CCCCOC(=O)c1ccc(OC)c(OC)c1)C(C)Cc1ccc(OC)cc1 (configuration not stated)
Potency [1]: inactive
Potency [2]: inactive
Potency [3]: inactive
Potency [4]: inactive
Potency [5]: inactive
outcome [6]: inactive
Potency [7]: inactive
Potency [8]: inactive

OCCc1ccncc1
Potency [1]: inactive
Potency [2]: inactive
Potency [3]: inactive
Potency [4]: inactive
Potency [5]: inactive
outcome [6]: inactive
Potency [7]: inactive
Potency [8]: inactive

CCCCCCCCCCCCCCCCCCCl
cytotoxicity increase [1]: 0.0897% [at 6.97 µM]
activity change, negative = cytotoxicity [2]: 5.01% [at 8.39 µM]
viability change, negative = cytotoxic [3]: 5.37% [at 8.39 µM]
activity change, negative = inhibition [4]: -0.369% [at 8.39 µM]
activity change, negative = inhibition [5]: 2.06% [at 8.39 µM]
activity change, negative = cytotoxicity [6]: 1.46% [at 8.39 µM]
viability change, negative = cytotoxic [7]: 3.36% [at 8.39 µM]
viability change, negative = cytotoxic [8]: 0.635% [at 8.39 µM]

N#CCCCC(C#N)CCC#N (configuration not stated)
Potency [1]: inactive
Potency [2]: inactive
Potency [3]: inactive
Potency [4]: inactive
Potency [5]: inactive
outcome [6]: inactive
Potency [7]: inactive
Potency [8]: inactive

CCCCOC(=O)C(C)Oc1ccc(Oc2ccc(C(F)(F)F)cn2)cc1 (configuration not stated)
Potency [1]: inactive
Potency [2]: inactive
Potency [3]: inactive
Potency [4]: inactive
Potency [5]: inactive
outcome [6]: inactive
Potency [7]: inactive
Potency [8]: inactive

CCCCOc1ccc(N)cc1
Potency [1]: inactive
Potency [2]: inactive
Potency [3]: inactive
Potency [4]: inactive
Potency [5]: inactive
outcome [6]: inactive
Potency [7]: inactive
Potency [8]: inactive

CC(C)=CCC/C(C)=C/C=N/O
Potency [1]: inactive
Potency [2]: inactive
Potency [3]: inactive
Potency [4]: inactive
Potency [5]: inactive
outcome [6]: inactive
Potency [7]: inactive
Potency [8]: inactive

O=c1c2ccccc2oc2ccccc12
Potency [1]: inactive
Potency [2]: inactive
Potency [3]: inactive
Potency [4]: inactive
Potency [5]: 17.2 µM (active)
outcome [6]: inactive
Potency [7]: inactive
Potency [8]: inactive

O=Cc1ccc(Cl)c([N+](=O)[O-])c1
Potency [1]: inactive
Potency [2]: inactive
Potency [3]: inactive
Potency [4]: inactive
Potency [5]: inactive
outcome [6]: inactive
Potency [7]: 27.3 µM (active)
Potency [8]: inactive

CCCCCCC/C=C/C=O
Potency [1]: inactive
Potency [2]: inactive
Potency [3]: inactive
Potency [4]: inactive
Potency [5]: inactive
outcome [6]: inactive
Potency [7]: inactive
Potency [8]: inactive

Cc1cc(C)n(CO)n1
Potency [1]: inactive
Potency [2]: inactive
Potency [3]: inactive
Potency [4]: inactive
outcome [6]: inactive
Potency [7]: inactive
Potency [8]: inactive

O=P(c1ccccc1)(c1ccccc1)c1ccccc1
Potency [1]: inactive
Potency [2]: inactive
Potency [3]: inactive
Potency [4]: inactive
outcome [6]: inactive
Potency [7]: inactive
Potency [8]: inactive

Cc1ccc(Cl)c(OCC(O)CNC(C)(C)C)c1 (configuration not stated)
Potency [1]: inactive
Potency [2]: inactive
Potency [3]: inactive
Potency [4]: inactive
Potency [5]: inactive
outcome [6]: inactive
Potency [7]: inactive
Potency [8]: inactive
